Source: PubChem BioAssay

What follows are compounds tested against Torsin-1A (Homo sapiens) (UniProt O14656) (assay: torsin A binders from cell lysate, primary screen, small-molecule microarray, wild-type, 635/667 nm (AID 1149)). Details: COS7 hTOR1A-WT lysate, 635 nm fluorescence, higher = more signal.
Sequence of Torsin-1A (Homo sapiens) (O14656 whole entry, looked up): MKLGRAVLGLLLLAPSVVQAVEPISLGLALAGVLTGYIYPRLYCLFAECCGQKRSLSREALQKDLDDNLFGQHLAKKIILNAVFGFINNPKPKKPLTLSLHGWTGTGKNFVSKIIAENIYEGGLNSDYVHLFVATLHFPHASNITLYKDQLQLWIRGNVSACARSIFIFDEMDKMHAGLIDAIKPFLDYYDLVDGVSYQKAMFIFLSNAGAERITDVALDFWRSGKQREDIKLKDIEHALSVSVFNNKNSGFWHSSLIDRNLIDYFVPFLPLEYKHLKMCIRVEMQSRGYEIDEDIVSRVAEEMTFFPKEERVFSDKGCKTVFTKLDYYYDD
In the case of `O=C1C2C=CC(C(O)C3CCCCC3)N(Nc3ccc([N+](=O)[O-])cc3)C2C(=O)N1c1ccccc1` (configuration not stated), the composite z-score was -0.465.
Work on `C=CCNC(=O)[C@H]1[C@@H]2C(=O)O[C@@H](c3ccccc3)[C@@H](c3ccccc3)N2[C@@H](c2ccc(OCCO)cc2)[C@]12C(=O)N(C(=O)OCCOC)c1ccccc12` yielded a composite z-score of 0.895.
For `O=C1C2C=CC(C(O)c3c(F)cccc3Cl)N(Nc3ccccc3)C2C(=O)N1c1ccccc1` (configuration not stated), the composite z-score was 0.463.
For `CC(C)c1ccc(NN2C(C(O)c3cc(C(F)(F)F)cc(C(F)(F)F)c3)C=CC3C(=O)N(c4ccccc4)C(=O)C32)cc1` (configuration not stated), the composite z-score was -0.283.
`[N-]=[N+]=NCc1ccccc1C[C@]1(C(=O)O)N=C(c2ccc(OCCCO)cc2)O[C@H]1c1ccccc1N=[N+]=[N-]` gave a composite z-score of 2.01.
`O=C1O[C@H](c2ccccc2)[C@H](c2ccccc2)N2[C@H]1[C@@H](C(=O)NC[C@H](O)c1ccccc1)[C@]1(C(=O)Nc3ccccc31)[C@H]2c1ccc(OCCO)cc1` gave a composite z-score of 1.55.
In the case of `COC(=O)[C@@]1(Cc2ccc(F)cc2)[C@H]2c3cc(C(=O)N4CCCC4)n(Cc4ccc(C)o4)c3C[C@H]2CN1C(=O)c1ccccc1`, the composite z-score was 0.19.
For `COc1ccc([Si](C)(C)[C@H]2[C@H](CCn3cc([C@H](O)c4ccccc4)nn3)O[C@@]3(C(=O)N(Cc4cccc(N5CCOC5=O)c4)c4ccccc43)[C@@H]2C)cc1`, the composite z-score was 0.132.
`COc1ccc(CCNC(=O)[C@@]2(C)c3ccccc3C(=O)N(Cc3cc(F)cc(C(F)(F)F)c3)[C@H]2c2ccc(CO)cc2)cc1` was tested, and the composite z-score was -0.621.
Work on `O=C1O[C@@H](c2ccccc2)[C@@H](c2ccccc2)N2[C@@H](c3ccc(OCCO)cc3)[C@]3(C(=O)Nc4ccccc43)[C@@H](C(=O)NC[C@H](O)c3ccccc3)[C@H]12` yielded a composite z-score of 0.437.
For `C=C(/C(=C/C[C@@H](OC(C)=O)c1ccc(OCCO)cc1)c1cnc2ccccc2c1)C(C)C`, the composite z-score was -0.969.
In the case of `O=C1OCC=C[C@H]2OC34C=CCN(CCN5CCOCC5)C(=O)[C@H]3N(CCCO)C(=O)[C@@H]4[C@@H]12` (some centres not stated), the composite z-score was 0.267.
`C=CC[C@]1(C(=O)NCCCOC)N=C(c2ccc(OCCCO)cc2)O[C@H]1c1ccccc1N=[N+]=[N-]` was tested, and the composite z-score was 0.0108.
`COCC(=C=CC[C@H](O)c1ccccc1OCCO)C[C@H](O)c1cc(Cl)cc(Cl)c1O` was tested, and the composite z-score was -0.256.
For `COC(=O)c1c(CC[C@@H](CO)NC(=O)N2CCC[C@H]2Cn2cc(-c3ccccn3)nn2)oc(C(C)=O)c1C(=O)OC`, the composite z-score was 0.0323.
With `C=CCN(Cc1ccccc1)C(=O)C(c1cccs1)N(CCOCCO)C(=O)/C=C\C(=O)O` (configuration not stated) the composite z-score was -3.64.
In the case of `CCN(CC)c1ccc(N2CC=CC34O[C@@H]5/C=C\CCCOC(=O)C5[C@H]3C(=O)N(CCO)[C@@H]4C2=O)cc1` (some centres not stated), the composite z-score was -1.53.
Compound `C=CC[C@@]1(C(N)=O)N=C(c2ccc(OCCCO)cc2)O[C@@H]1c1ccccc1CN=[N+]=[N-]` has a composite z-score of 0.183.
`O=C1c2ccccc2[C@](Cc2ccccc2I)(C(=O)NC2CC2)[C@H](c2ccc(CO)cc2)N1C1CCCCC1` showed a composite z-score of 0.414.
`O=C(NCc1ccccc1)[C@@]1(CCS(=O)(=O)c2ccccc2)N=C(c2ccc(OCCCO)cc2)O[C@H]1c1ccccc1` showed a composite z-score of 1.35.
`CCCCCN1CC=CC23O[C@@H]4/C=C\CCCOC(=O)C4[C@H]2C(=O)N(CCCO)[C@@H]3C1=O` (some centres not stated) showed a composite z-score of 2.02.
Work on `C=CCNC(=O)[C@@H]1[C@H]2C(=O)O[C@H](c3ccccc3)[C@H](c3ccccc3)N2[C@H](c2ccccc2OCCO)[C@@]12C(=O)N(C(=O)OCCOC)c1ccc(C#CCNC(N)=O)cc12` yielded a composite z-score of 0.186.
`COCCOC(=O)N1C(=O)[C@@]2(c3cc(C#CCCO)ccc31)[C@H](C(=O)N1CCN(c3ncccn3)CC1)[C@H]1C(=O)O[C@H](c3ccccc3)[C@H](c3ccccc3)N1[C@@H]2c1ccccc1OCCO` gave a composite z-score of 0.259.
In the case of `COc1ccc(CCN2C(=O)[C@@]3(c4ccc([N+](=O)[O-])cc4)CC(=O)N(C4CCCCC4)[C@@H]3c3ccc(CO)cc32)cc1`, the composite z-score was 0.209.
For `CCOC(=O)C[C@H]1[C@H](OC(=O)c2ccc(C(=O)c3ccccc3)cc2)[C@@H](NC(=O)c2ccc(-c3ccccc3)cc2)c2cc(OCCCO)ccc2N1C(=O)c1ccccc1`, the composite z-score was 0.117.
With `COC(=O)C(CC#Cc1ccc2c(c1)[C@]1(C(=O)N2)[C@H](c2ccc(O)cc2)N2[C@H](c3ccccc3)[C@H](c3ccccc3)OC(=O)[C@H]2[C@@H]1C(=O)Nc1nc2ccccc2s1)C(=O)OC` the composite z-score was 1.41.
`O=C1[C@H]2C=C(Br)[C@H](C[C@@H]2OCCCCO)[C@@]12CO2` showed a composite z-score of 0.411.
